PubChem BioAssay (NCI)
Values joined by “and” are separate entries in the source; they are usually repeats but may differ in a detail not shown here. Equal entries are not always repeated. Compounds without any hit were thinned out: in the full panel of roughly 83,000, 20% have a hit.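 The test compound was applied at a single concentration to cells in 96-well plates for 48 hours, and percent growth was recorded.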 Active and inactive are the calls of the source. Rule for the calls: active = growth percent below 10; inactive = the rest.

Each compound was assayed on HL-60(TB) leukemia (assay: NCI-60 one-dose screen, 48 h (100 = growth as untreated, 0 = no growth, -100 = all killed)). Conditions: 10 µM unless noted.

SMILES	growth
COc1cc(/C=C/C(=O)c2cccc(Nc3nc(Nc4ccccc4)nc(Nc4ccccc4)n3)c2)cc(OC)c1OC	9.01% (active)
Clc1ccc(/C=N\N=c2\scc(-c3ccc(Cl)cc3)n2/N=C/c2ccc(Cl)cc2)cc1	84.5% (inactive)
O=C(Nc1cc(Cl)ccc1O)c1ccc(Nc2ccnc(C(F)(F)F)c2)cc1	-11% (active)
Cn1c2nc3ccccc3c-2nc2ccccc21	88.8% (inactive) and 55.2% (inactive)
